# Only some compounds are listed: those with a hit (about 10% of all), similar ones and a draw of the others.
# JMJD2A Tudor inh – qHTS Assay for Inhibitors of JMJD2A-Tudor Domain. AlphaScreen JMJD2A-Tudor / H3K4me3 peptide binding. Potency, µM (top dose mostly 114 µM), hits mostly inhibitors. AID 504339, 2011. Lysine-specific demethylase 4A (Homo sapiens), O75164. 4.4% of 390,000 active; also: nearly all actives have a fitted effect of over 50% in size
# CtBP-E1A blk – qHTS Assay for Inhibitors of the CtBP/E1A Interaction; AlphaScreen GST-E1A/His-CtBP binding, 1536-well; active compounds read low; activity change, % (no concentration beside the values); 0.49% of 340,000 active; AID 651724, 2012; in the data active = activity change below about -65%; inconclusive = mostly about -30% to -63%
#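 AlphaScreen with 125 nM GST-E1A and 125 nM His-CtBP (5X stocks) in Tris pH 8.0, 300 mM NaCl, BSA, Tween 20, TCEP. Compounds preincubated 2 h at 37 deg C, then glutathione donor/nickel acceptor beads added for 1 h at 37 deg C in dark.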
# G9a inh – qHTS Assay for Inhibitors of Histone Lysine Methyltransferase G9a; G9a H3K9 monomethylation, AlphaScreen, 2 h; 8.8% of 350,000 active; Potency, µM (series often up to 102 µM), hits mostly inhibitors; AID 504332, 2011; also: nearly all actives have a fitted effect of over 75% in size
#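 G9a (20 nM) preincubated 15 min RT with compounds, then 500 nM biotinylated H3K9 peptide and 20 uM SAM added; 2 h RT reaction. Monomethyl-H3K9 product detected by AlphaScreen with anti-H3K9me1 antibody, streptavidin donor and anti-rabbit IgG acceptor beads.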
# Six1-Eya2 blk – qHTS Assay for Inhibitors of the Six1/Eya2 Interaction. AlphaScreen GST-Six1/His-Eya2 binding, biochemical; active compounds read low. activity change, % (concentration not given with the values). 0.56% of 360,000 active. AID 651725, 2012; in the data active = activity change below about -65%; inconclusive = mostly about -30% to -63%
#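 Compounds are tested against tagged Six1 and Eya2 proteins bridged by glutathione donor and nickel acceptor beads; after a one-hour incubation at 37 °C without light, AlphaScreen emission is recorded.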
# HP1b binding inh – HTS for Inhibitors of HP1-beta Chromodomain Interactions with Methylated Histone Tails. 0.56% of 390,000 active. AlphaScreen HP1-beta / biotin-H3K9me3 peptide binding. Chromobox protein homolog 1 (Homo sapiens), P83916. Potency, µM (series often up to 114 µM), most hits filed as inhibitors; also: nearly all actives have a fitted effect of over 70% in size
#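 Compound inhibition of the preformed complex between 50 nM HP1-beta and 50 nM biotinylated H3K9me3 peptide was read by AlphaScreen. Buffer was PBS pH 7.4 with 0.01% Tween-20. Incubations ran 30 min at room temperature, with 10 ug/mL donor/acceptor beads.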
# BAZ2B block – qHTS Assay for Inhibitors of BAZ2B | Bromodomain adjacent to zinc finger domain protein 2B (Homo sapiens), Q9UIF8 | AlphaScreen BAZ2B-H3K14Ac peptide displacement | Potency, µM (doses to about 114 µM), actives largely listed as inhibitors | 4.4% of 360,000 active | AID 504333, 2011; also: nearly all actives have a fitted effect of over 60% in size
#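 Inhibition is scored as reduced AlphaScreen emission. The BAZ2B/b-H3(5-23)K14Ac complex (50 nM each) in PBS pH 7.4, 0.01% Tween-20 meets compound (up to 110 uM) for 30 min at RT before bead addition.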
# Numbers stand for hits; . = inactive; ? = inconclusive; / = not tested or not shown; [ ] = remark or other dose. Unless noted, calls follow the shape of the dose curve; as a rule, active = well fitted inhibition curve with a large enough effect; inconclusive = small, poorly fitted or top-dose-only effect; inactive = no such curve, though single readings can be large or run the other way.
SMILES,JMJD2A Tudor inh,CtBP-E1A blk,G9a inh,Six1-Eya2 blk,HP1b binding inh,BAZ2B block
O=[N+]([O-])c1ccc(/C=N/Nc2nc(N3CCCCC3)nc(N3CCCCC3)n2)cc1,?,/,/,.,.,?
Cc1cc(C)cc(-n2ccnc(NCCc3ccccc3)c2=O)c1,.,/,.,/,.,.
CCN(c1ccccc1)S(=O)(=O)c1ccc(NC(=O)c2nc(SC)ncc2Cl)cc1,.,/,.,/,.,.
CCOC(=O)c1[nH]nc(-c2cc(CC)c(O)cc2O)c1-c1cscn1,89.1µM,.,/,.,.,?
CC(NC(=O)C1CCC1)c1ccc2c(c1)OCO2 (stereo not given),.,.,.[12.7 µM],.,.,.
C[C@H]1C(=O)N(S(=O)(=O)c2ccccc2[N+](=O)[O-])[C@H]1c1ccc(-c2ccccc2)cc1,?,/,/,/,.,/
CCc1ccc(NC(=O)CSc2nc(-c3ccccc3Cl)nc3c2Cc2c(CO)cnc(C)c2O3)cc1,.,/,.,/,.,.
CC1CCN(CCOCCOc2ccc(Br)cc2Cl)CC1,2.82µM,.,8.91µM,.,?,?
Cc1cc(=O)[nH]c(SCC(=O)c2ccc(O)c(O)c2)n1,.,.,7.9µM,.,.,56µM
O=C(NC(=S)Nc1ccc(S(=O)(=O)Nc2ncccn2)cc1)c1ccc(Br)cc1,.,.,50µM,.,?,.
CN(c1ccccc1)S(=O)(=O)c1cccc(NC(=O)CN2C(=O)NC3(CCCC3)C2=O)c1,.,.,56.2µM,.,.,.
CCOc1ccccc1NC(=O)c1cc(=O)c2ccc(C)cc2o1,.,/,.,/,.,.
Cc1ccc(Nc2nc(N)nc(CSC(=S)N3CCN(c4ccccc4)CC3)n2)cc1,?,.,35µM,.,.,?
O=C1NN(c2ccccc2)C(=O)/C1=C/c1ccc(Sc2cccc3ccccc23)o1,?,.,31.6µM,?,?,10µM
COc1ccccc1-n1c(SCC(=O)Nc2ccc(NC(C)=O)cc2)nc2c([nH]c3ccccc32)c1=O,.,.,/,.,.,.
Cc1c(C(=O)OC(C)C(C)C[N+](C)(C)C)oc2ccccc12 (stereo not given),56.2µM,.,12.6µM,.,.,.
Cc1cccc(NC(=O)CCCn2cc([N+](=O)[O-])cn2)n1,.,.,.,.,.,.
O=C(c1ccc2c(c1)N(Cc1ccc(Cl)cc1)C(=O)c1ccccc1S2(=O)=O)N1CCCC1,.,/,.,/,.,.
CCN(C(=O)Cn1nnc2sc(-c3ccccc3)cc2c1=O)c1cccc(C)c1,?,/,4.5µM,/,.,.
NCCc1nc2cccnc2n1-c1ccccc1,.,/,.,/,.,.
Cc1ccc(S(=O)(=O)CCC(=O)N(CCN2CCOCC2)c2nc3ccccc3s2)cc1,.,.,.[0.501 µM],.,.,.
CC(=O)N1CCCc2cc(S(=O)(=O)N3CCCC(C(=O)N4CCN(c5ccccc5)CC4)C3)ccc21 (stereo not given),.,.,?,.,.,.
Cc1cc(C)c(C)c(S(=O)(=O)NCC(=O)Nc2ccccc2F)c1C,.,.,?,.,.,.
Cc1ccc(OCCCCn2ccnc2C)c(C)c1,1µM,.,2µM,.,?,22µM
CC(=O)Nc1ccc(S(=O)(=O)Nc2ccc(C)c(C)c2)cc1,.,/,/,/,/,/
O=c1oc(=O)c2ccccc2c2ccccc12,.,.,/,.,.,/
Cc1ccc(SCCOCCN2CCc3ccccc3C2)cc1,40µM,/,?,.,?,.
CCc1ccc(CN2CCc3nc(N4CCN(CC)CC4)ncc3C2)cc1,?,/,?,/,.,56.2µM
Cc1[nH]n(-c2ccccc2)c(=O)c1N=Nc1ccccc1O,?,-81,?,-87,.,?
O=C(N/N=C/c1cccnc1)c1cc(O)c(O)c(O)c1,28µM,.,32µM,.,?,45µM
